# In PubChem BioAssay (NCATS):
# Several values for one entry are separate records, joined by “and”; a condition that tells them apart may be missing. Equal values may be shown once. Results filed as inconclusive are left out. Unmarked numbers belong to inactive results. Activity calls are given as the source filed them. Calls follow the shape of the dose curve; as a rule, active = well fitted curve in the direction sought with a large enough effect; inconclusive = small, poorly fitted or top-dose-only effect, or another doubt; inactive = no such curve, though single readings can be large; an effect the other way counts as inactive or inconclusive.
# Experiments:
# [1] = P-glycoprotein substrates identified in KB-8-5-11 adenocarcinoma cell line, qHTS therapeutic library screen (AID 1346987); also: nearly all actives have a fitted effect of over 65% in size; as to activity change, negative = cytotoxicity: series mostly up to about 44 µM; % is scaled to controls: 0 for no effect and ±100 for the full control effect
# Outline: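 Human cervical adenocarcinoma KB-8-5-11 cells, selected in colchicine to over-express P-gp and assayed without it, were exposed for 72 h to titrated compounds. An ATP-based luminescent viability signal gave AC50.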
# [2] = qHTS of pediatric cancer cell lines to identify multiple opportunities for drug repurposing: Primary screen for A673 cells (AID 1347092); also: nearly all actives have a fitted effect of over 45% in size
# Outline: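 Cells are plated, rested 5 h, dosed by pintool, incubated 48 h, then lysed with CellTiter-Glo and read by luminescence. DMSO is the neutral control; bortezomib at 2.3 uM final is the positive control.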
# [3] = qHTS of pediatric cancer cell lines to identify multiple opportunities for drug repurposing: Primary screen for SK-N-MC cells (AID 1347093)
# Outline: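 Metabolically active cells were quantified by ATP-dependent luminescence (CellTiter-Glo, 15 min at room temperature) following 48 h treatment. Cells had been plated at 500-1,000 per well and settled for 5 h beforehand.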
# [4] = qHTS of pediatric cancer cell lines to identify multiple opportunities for drug repurposing: Primary screen for BT-37 cells (AID 1347094)
# Outline: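 Viability was measured as metabolically active cells after 48 hours of treatment, read by CellTiter-Glo luminescence. Compounds were tested at multiple final concentrations, giving concentration-response curves.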
# [5] = NS1 protein of Zika virus - qHTS assay to identify small molecule inhibitors in human HEK 293 cells (AID 1347053); also: nearly all actives have a fitted effect of over 55% in size
# Outline: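 Readout was TR-FRET using paired anti-NS1 antibodies after 24 h infection of HEK 293 cells with ZIKV MR766 (MOI = 0.5). Compound preceded virus by 1 h; reduced signal reflects lower NS1 expression.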
# [6] = qHTS of pediatric cancer cell lines to identify multiple opportunities for drug repurposing: Primary screen for DAOY cells (AID 1347090); also: nearly all actives have a fitted effect of over 55% in size
# Outline: (§1)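 Cell viability, CellTiter-Glo luminescence; 500-1,000 cells/well, 8- or 11-point titration, 48 h compound exposure at 37 degrees C, 5% CO2. Controls: DMSO neutral, bortezomib 2.3 µM final as positive.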
# [7] = qHTS of pediatric cancer cell lines to identify multiple opportunities for drug repurposing: Primary screen for TC32 cells (AID 1347089); also: nearly all actives have a fitted effect of over 60% in size
# Outline: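 Measured quantity: luminescence from CellTiter-Glo, reflecting metabolically active TC32 cells following 48 h of compound. Curves came straight from multi-point titrations, with 8 or 11 points in primary and 11 in confirmatory screening.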
# [8] = qHTS of pediatric cancer cell lines to identify multiple opportunities for drug repurposing: Primary screen for SJ-GBM2 cells (AID 1347091)
# Outline: as §1
# Potency is read from the fitted curve at half-maximal effect.
Compound,"activity change, negative = cytotoxicity [1]",Potency [2],Potency [3],Potency [4],Potency [1],Potency [5],Potency [6],Potency [7],Potency [8]
CC(=O)c1c(C)c2cnc(Nc3ccc(N4CCNCC4)cn3)nc2n(C2CCCC2)c1=O,6.87% [at 5.11 µM],14800 nM (active),20900 nM (active),24300 nM (active),,,,,
Cc1cn2c(-c3cn[nH]c3)cnc2c(Nc2ccc(C(=O)N3CCNCC3)cc2F)n1,,14800 nM (active),1660 nM (active),17200 nM (active),inactive,inactive,18700 nM (active),,
COCCOc1ccc2c(c1)ncn2-c1ccc2cccc(N3CCC(N)CC3)c2n1,,4690 nM (active),,24300 nM (active),23.5 µM (active),,23500 nM (active),,
CNC(=O)CN1CCC(Oc2cc3c(Nc4cccc(Cl)c4F)ncnc3cc2OC)CC1,,,5.3 nM (active),1 nM (active),inactive,,9.3 nM (active),930 nM (active),1 nM (active)
NC(=O)c1c(OCc2c(F)cc(Br)cc2F)nsc1NC(=O)NCCCCN1CCCC1,,18700 nM (active),16600 nM (active),24300 nM (active),18.4 µM (active),inactive,23500 nM (active),,20900 nM (active)
COc1cc2nccc(Oc3ccc(NC(=O)C4(C(=O)Nc5ccc(F)cc5)CC4)cc3)c2cc1OC,,1480 nM (active),1660 nM (active),1720 nM (active),16.6 µM (active) and 9.2 µM (active),,,,23.5 nM (active)
CN1CCN(Cc2ccc(NC(=O)Nc3ccc(Oc4cc(NC(=O)C5CC5)ncn4)cc3)cc2C(F)(F)F)CC1,,148 nM (active),332 nM (active),544 nM (active),5.8 µM (active),1180 nM (active),,,372 nM (active)
CC(C)c1nn(-c2c(Cl)cccc2Cl)c2nc(Cc3ccc(OCCO)cc3)[nH]c(=O)c12,,37.2 nM (active),41.8 nM (active),96.8 nM (active),118 nM (active) and 103 nM (active),166 nM (active),74.3 nM (active),,41.8 nM (active)
Nc1cccc(-c2cc3c(Oc4cccc(O)c4)ncnc3[nH]2)c1,,14800 nM (active),1050 nM (active),,20.9 µM (active),inactive,7430 nM (active),,20900 nM (active)
Cn1c2ccccc2c2c3c(c4c5ccccc5n(CCC#N)c4c21)CNC3=O,,935 nM (active),148 nM (active),7690 nM (active),5.8 µM (active),,5900 nM (active),,590 nM (active)
Cc1cc(C(=O)N2CCN(c3cccc(Cl)c3)CC2)n(-c2ccccc2)n1,,590 nM (active),118 nM (active),6110 nM (active),372 nM (active) and 1.3 µM (active),,743 nM (active),2940 nM (active),118 nM (active)
CCCNC(=O)Nc1ccc(Oc2ncnc3cc(OC)c(OC)cc23)cc1Cl,,inactive,inactive,inactive,inactive,inactive,inactive,,
CC(C)c1cnn2c(NCc3ccccc3)cc(N[C@@H](CO)[C@H](O)CO)nc12,,118 nM (active),296 nM (active),306 nM (active),1.18 µM (active) and 4.61 µM (active),526 nM (active),372 nM (active),,166 nM (active)
CNC(=O)c1ccccc1Nc1nc(Nc2ccc(N3CCOCC3)cc2OC)ncc1Cl,,1870 nM (active),209 nM (active),7690 nM (active),1.87 µM (active) and 1.64 µM (active),,14800 nM (active),3300 nM (active),
CC(C)c1cc(C(=O)N2Cc3ccc(CN4CCN(C)CC4)cc3C2)c(O)cc1O,,296 nM (active),332 nM (active),,0.092 µM (active),,,1040 nM (active),
CC(C)c1cc(-c2n[nH]c(=O)n2-c2ccc3c(ccn3C)c2)c(O)cc1O,,118 nM (active),52.6 nM (active),122 nM (active),0.0935 µM (active),inactive,,,118 nM (active)
CC(C)(C)NC(=O)[C@H]1CN(Cc2cccnc2)CCN1C[C@@H](O)C[C@@H](Cc1ccccc1)C(=O)N[C@H]1c2ccccc2C[C@H]1O,,743 nM (active),118 nM (active),,23.5 µM (active),,,inactive,
COc1cccc(-c2ccc(NC(=O)C3=C(C(=O)O)CCC3)c(F)c2)c1,,5900 nM (active),1320 nM (active),19300 nM (active),,2090 nM (active),,,11800 nM (active)
C=CC(=O)N1CCC[C@@H](n2nc(-c3ccc(Oc4ccccc4)cc3)c3c(N)ncnc32)C1,,9350 nM (active),372 nM (active),,,,,inactive,
NC1(Cc2ccc(Cl)cc2)CCN(c2ncnc3[nH]ccc23)CC1,,14800 nM (active),3320 nM (active),,,,,,5260 nM (active)
CC(C)(O)CCc1ccc(OCc2cc(-c3cccc(OC(F)F)c3)c3ncccc3c2)cc1,,inactive,,inactive,,,inactive,inactive,inactive
Cc1nc2ccc(CN(C)c3ccc(C(=O)N[C@@H](CCC(=O)O)C(=O)O)s3)cc2c(=O)[nH]1,,59 nM (active),10.5 nM (active),,,inactive,,131 nM (active),
CCC1=C[C@@H]2CN(C1)Cc1c([nH]c3ccccc13)[C@@](C(=O)OC)(c1cc3c(cc1OC)N(C)[C@@H]1[C@@](O)(C(=O)OC)[C@H](OC(C)=O)[C@]4(CC)C=CCN5CC[C@]31[C@@H]54)C2,,9.3 nM (active),8.3 nM (active),43.2 nM (active),,4180 nM (active),,104 nM (active),33.2 nM (active)
Nc1ccc(S(=O)(=O)Nc2ncccn2)cc1,,inactive,23500 nM (active),inactive,,inactive,inactive,,

Compound,"activity change, negative = cytotoxicity [1]",Potency [2],Potency [3],Potency [4],Potency [1],Potency [5],Potency [6],Potency [7],Potency [8]
Clc1cccc(-n2nnnc2NCc2ccccc2Oc2ccccn2)c1Cl,,inactive,inactive,inactive,,inactive,,inactive,inactive
COc1c(OCCCN2CCOCC2)ccc2c3n(c(=NC(=O)c4cnc(N)nc4)nc12)CCN3,,162 nM (active),28.8 nM (active),,,,,2550 nM (active),2040 nM (active)
COc1cc(-c2nn(C3CCC(N4CCN(C(C)=O)CC4)CC3)c3ncnc(N)c23)ccc1NC(=O)c1cc2ccccc2n1C (centres undefined),,235 nM (active),743 nM (active),,,inactive,,,1870 nM (active)
C[C@@H]1CN(CC(=O)Nc2ccc3c(c2)Cc2cccc(-c4cc(=O)cc(N5CCOCC5)o4)c2S3)C[C@H](C)O1,,14800 nM (active),4180 nM (active),,,18700 nM (active),,inactive,14800 nM (active)
Nc1ccn([C@@H]2O[C@H](CO)[C@H](O)C2(F)F)c(=O)n1,,18.7 nM (active),1320 nM (active),30.6 nM (active),,743 nM (active),1870 nM (active),117 nM (active),235 nM (active)
CCc1cc2c(cc1N1CCC(N3CCOCC3)CC1)C(C)(C)c1[nH]c3cc(C#N)ccc3c1C2=O,,inactive,,inactive,,inactive,,inactive,inactive
CC[C@H]1CN2CCc3cc(OC)c(OC)cc3[C@H]2C[C@@H]1C[C@@H]1NCCc2cc(OC)c(OC)cc21,,118 nM (active),296 nM (active),544 nM (active),,118 nM (active),935 nM (active),,209 nM (active)
COc1cc(C)c(Sc2cnc(NC(=O)c3ccc(CNC(C)C(C)C)cc3)s2)cc1C(=O)N1CCN(C(C)=O)CC1 (centres undefined),,9350 nM (active),2090 nM (active),,,,,7390 nM (active),18700 nM (active)
COc1cc2c(NC3CCN(C(C)C)CC3)nc(C3CCCCC3)nc2cc1OCCCN1CCCC1,,5900 nM (active),29600 nM (active),30600 nM (active),,inactive,18700 nM (active),inactive,23500 nM (active)
O=C(O)Cn1nnc(-c2cc(N3CCC(Oc4cc(F)ccc4Br)CC3)no2)n1,,372 nM (active),,,,,inactive,,
CC[C@@]1(O)C(=O)OCc2c1cc1n(c2=O)Cc2cc3cc(O)ccc3nc2-1,,29.6 nM (active),13.2 nM (active),21.7 nM (active),,33.2 nM (active),118 nM (active),41.5 nM (active),23.5 nM (active)
Cc1cc(N2CCOCC2)cc2[nH]c(-c3c(NC[C@@H](O)c4cccc(Cl)c4)cc[nH]c3=O)nc12,,296 nM (active),11.8 nM (active),24300 nM (active),,inactive,935 nM (active),739 nM (active),16600 nM (active)
Cc1cc(Nc2nc(N[C@@H](C)c3ccc(F)cc3)c(C#N)cc2F)n[nH]1,,1180 nM (active),743 nM (active),,,inactive,,,
O=C(CCCCCCNC(=O)c1cnc(N(c2ccccc2)c2ccccc2)nc1)NO,,9350 nM (active),2960 nM (active),15300 nM (active),,inactive,18700 nM (active),18600 nM (active),5260 nM (active)
COc1cc2c(cc1-c1c(C)noc1C)ncc1[nH]c(=O)n([C@H](C)c3ccccn3)c12,,4690 nM (active),1180 nM (active),17200 nM (active),,inactive,,,16600 nM (active)
Cc1c(NC(=O)OC[C@@H]2COCCN2)cn2ncnc(Nc3ccc4c(cnn4Cc4cccc(F)c4)c3)c12,,46.9 nM (active),93.5 nM (active),,,,74.3 nM (active),inactive,
COc1cccc(Nc2c(C(N)=O)cnc3c(C)cc(S(=O)(=O)c4cccc(C(=O)N(C)C)c4)cc23)c1,,inactive,6450 nM (active),inactive,,inactive,inactive,,inactive
CNC(=O)c1ccc(-c2cnc3ncc(Cc4ccc5ncccc5c4)n3n2)cc1F,,,,inactive,,inactive,,inactive,
O=C1CCC[C@@H]2[C@H]3CCC[N+]4([O-])CCC[C@@H](CN12)[C@@H]34 (some centres undefined),,inactive,inactive,inactive,,inactive,inactive,,inactive
C[C@H]1C[C@@H]2[C@@H]([C@@H](O)C[C@@]3(C)[C@H]2CC[C@]3(O)C(=O)CO)[C@@]2(C)C=CC(=O)C=C12,,inactive,,inactive,,inactive,,inactive,inactive
COc1cc(Nc2ncc(F)c(Nc3ccc4c(n3)N(COP(=O)(O)O)C(=O)C(C)(C)O4)n2)cc(OC)c1OC,,2960 nM (active),1320 nM (active),inactive,,inactive,,inactive,1480 nM (active)
CNC(=O)c1nn(C)c2c1C(C)(C)Cc1cnc(Nc3ccc(N4CCN(C)CC4)cc3)nc1-2,,2960 nM (active),590 nM (active),1720 nM (active),,,,2620 nM (active),1870 nM (active)
Cc1nc(Nc2n[nH]c3c2CN(C(=O)N[C@H](CN(C)C)c2ccccc2)C3(C)C)c2sccc2n1,,14.8 nM (active),33.2 nM (active),611 nM (active),,13200 nM (active),11800 nM (active),739 nM (active),1050 nM (active)
